IL1B secr inh: inhibitors of inflammasome signaling (IL-1 beta secretion). THP-1 LPS/ATP IL-1B secretion, AlphaLISA, 16 h; stronger effect = lower value. activity change, % at 57.5 µM. 4.7% of 360,000 active. AID 743279; in the data active = activity change below about -50%; inconclusive = mostly about -30% to -49%
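THP-1 cells pretreated 1 hr with compounds (up to 57.5 uM final), then stimulated with LPS (250 ng/mL final) plus ATP (1.25 mM final); secreted IL-1B measured by AlphaLISA after 16 hr, decreased signal indicating inhibition.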
DT40 TDP1 no CPT: qHTS for Inhibitors of human tyrosyl-DNA phosphodiesterase 1 (TDP1): qHTS in cells in absence of CPT. Potency, µM (series often up to 46.2 µM), without a hit: top-dose activity change, negative = growth inhibition, usual class: inhibitors. 15% of 420,000 active. DT40 Tdp1-/- hTDP1 cells, no CPT, ATP luminescence, 48 h; note: potency is the fitted concentration of half-maximal effect; nearly all actives have a fitted effect of over 55% in size
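Stably hTDP1-transfected Tdp1-null chicken DT40 cells were treated with library compounds minus camptothecin and grown for at least 48 hr at 37 °C, after which cellular ATP was quantified by luminescence.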
TDP1 cell CPT: DT40-hTDP1 cell growth loss with CPT. chicken DT40 Tdp1-/-;hTDP1 cells + 20 nM CPT, ATP luminescence, 48 h. Potency, µM (series often up to 46.2 µM), without a hit: at the top dose activity change, negative = growth inhibition, usual class: inhibitors. 12% of 420,000 active. AID 686979; note: potency is the fitted concentration of half-maximal effect; nearly all actives have a fitted effect of over 55% in size
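Chicken DT40 Tdp1-/- cells complemented with human TDP1, 400 cells/well, exposed to compounds plus 20 nM camptothecin for at least 48 h at 37 C; viability read as ATP content by CellTiter-Glo luminescence.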
ELG1 repair inh: inhibitors of ELG1-dependent DNA repair in HEK293T cells; HEK293T ELG1-luciferase reporter, luminescence, 16 h; DNA damage induced by 5-fluorouridine; Potency, µM (series often up to 46.1 µM), for the others: at the top dose activity change, negative = inhibition, most hits filed as inhibitors; 2.3% of 330,000 active; AID 504467; note: potency is the fitted concentration of half-maximal effect; nearly all actives have a fitted effect of over 55% in size
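5-Fluorouridine DNA damage + compound/DMSO, 2,000 cells/well, 16 h, 37 °C/5% CO2. ONE-Glo, 30 min RT, luminescence. Readout = decrease in reporter signal.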
RORg inh: blocks mouse ROR gamma transcriptional activity. Drosophila S2 Gal4-RORgamma UAS-luciferase reporter, 20 h. Potency, µM (highest dose often 53.6 µM), for inactives: at the highest dose activity change, negative = inhibition, usual class: inhibitors. 5.4% of 310,000 active. AID 2551; note: potency is the fitted concentration of half-maximal effect; nearly all actives have a fitted effect of over 60% in size
Target sequence (P51450 whole entry, looked up, the tested form may be a part): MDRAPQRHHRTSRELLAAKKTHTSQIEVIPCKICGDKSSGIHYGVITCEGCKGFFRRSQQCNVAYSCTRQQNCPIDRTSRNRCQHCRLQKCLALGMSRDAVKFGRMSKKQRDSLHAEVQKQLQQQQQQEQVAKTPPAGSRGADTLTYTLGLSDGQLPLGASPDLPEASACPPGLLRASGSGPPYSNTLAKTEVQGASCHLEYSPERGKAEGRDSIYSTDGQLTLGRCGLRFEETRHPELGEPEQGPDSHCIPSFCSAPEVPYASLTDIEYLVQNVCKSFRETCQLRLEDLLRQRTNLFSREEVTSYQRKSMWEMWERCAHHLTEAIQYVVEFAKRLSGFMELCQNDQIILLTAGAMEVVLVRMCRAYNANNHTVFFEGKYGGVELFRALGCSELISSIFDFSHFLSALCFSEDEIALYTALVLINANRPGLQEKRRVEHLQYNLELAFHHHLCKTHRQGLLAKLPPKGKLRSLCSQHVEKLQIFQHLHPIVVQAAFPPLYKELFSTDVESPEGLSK
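Luciferase reporter read in Schneider cells carrying Gal4-RORγ (mouse) and UAS-Photinus luciferase; cells given compound 1 h before 700 uM copper sulfate induction, then incubated 20 h at ambient temperature.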
VP16 counter: Gal4-VP16 reporter inhibition counter-screen; AID 2546; 3.5% of 310,000 active; Potency, µM (doses to about 53.6 µM), for inactives: at the highest dose activity, negative = inhibition, hits mostly inhibitors; Drosophila S2 Gal4-VP16 UAS-luciferase, luminescence, 20 h;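 note: Gal4-VP16 expression switched on by copper sulfate through the metallothionein promoter; potency is the fitted concentration of half-maximal effect; nearly all actives have a fitted effect of over 50% in size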
* marks the source's active call; other numbers are inactive results; ? = inconclusive; / = no result given; [ ] = remark or other dose. Shown are actives, neighbours in structure and some others; about 21% of the full set was active somewhere. Unless noted, calls come from the whole dose curve; as a rule, active = well fitted curve in the direction sought with a large enough effect; inconclusive = small, poorly fitted or top-dose-only effect, or another doubt; inactive = no such curve, though single readings can be large; an effect the other way counts as inactive or inconclusive. % is set by controls: 0 for no effect and ±100 for the full control effect.

SMILES	IL1B secr inh	DT40 TDP1 no CPT	TDP1 cell CPT	ELG1 repair inh	RORg inh	VP16 counter
NC(=O)NOCc1cccc(Cl)c1	13	-7%	10%	6%	-4%	-6%[10 µM]
Cc1ccc2oc(=O)c(/C=C(\O)CC(C)C)nc2c1	18	-87%	23µM*	1%	?	?
O=C(CN1CCCN(S(=O)(=O)c2ccc(Br)s2)CC1)Nc1ccc(Cl)cc1	-76*	?	?	?	-24%	?
Cc1cc2c(nc1C)CCCCN2C[C@H](O)CN1CCCc2nc(-c3ccc(Br)cc3)ccc21	/	/	/	/	5%[10 µM]	-16%[10 µM]
Cc1ccc(C(C)C)c(OCC(=O)N/N=C/c2cccn2C)c1	-7	15µM*	?	18µM*	?	?
Cc1ccc(N/C(N)=N/c2nc(CSc3nnc(C)s3)cc(=O)[nH]2)c(C)c1	68	0.82µM*	0.65µM*	-11%	23%	?
CCS(=O)(=O)c1ccc(-c2csc(-c3ccccc3Cl)n2)c(Cl)c1Cl	-25	23µM*	?	6%	11%	3%[0.365 µM]
Cc1nn(Cc2ccccc2Cl)c(C)c1C(=O)N(C)CC(=O)Nc1cccc(F)c1	-5	16µM*	?	-16%	/	/
C=CC[n+]1c(/C=C/c2ccc(OC(C)=O)c(OC)c2)ccc2ccccc21	-99*	12µM*	7.3µM*	?	-41%	-35%
COCC(C)n1c(SCC(=O)N2CC(=O)Nc3ccccc32)nc2ccccc2c1=O (stereo not given)	-20	-21%	-13%	?	/	/
COc1ccccc1NC(=O)CN1CCN(CC(=O)Nc2ccc(F)cc2)CC1	-10	?	-21%	-18%	-18%	5%
CC(C)c1ccc(CC(=O)N2CCC2(C)C(=O)NCc2cccc3ccccc23)cc1 (stereo not given)	-19	?	?	/	/	/
Cc1ccc(C(=O)ON=C2CCN(c3ccc([N+](=O)[O-])cc3)CC2)cc1	5	?	?	-3%	23%	-5%
COc1cc(O)c(C(CC(=O)N2CCCCC2)c2ccc(N(C)C)cc2)c(OC)c1 (stereo not given)	-13	-21%	0%	0%	1µM*	6%
CN(C)CC(C)(C)CNC(=S)NCc1ccc2c(c1)OCO2	-1	-11%	-15%	26%	-1%	-15%
O=C1c2cccc(NCCNCCO)c2C(=O)c2cccc(NCCNCCO)c21	-117*	0.73µM*	0.37µM*	/	/	/
S=c1cn[nH]c2ccccc12	-11	-29%	-11%	/	/	/
O=C1NC(=Nc2ccccc2Cl)S/C1=C\c1cccc([N+](=O)[O-])c1	-7	?	?	2%	?	-2%
O=C(Cn1[nH]c(=O)c2ccccc2c1=O)Nc1ccc2c(c1)CCC2	29	-16%	-15%	18%	?	24%
COc1cc(/C=N/NC(=O)c2cc(-c3ccco3)nc3ccccc23)cc(OC)c1O	29	?	10µM*	?	5%	-7%
COc1ccc(C(=O)NCC2CCCN2S(=O)(=O)c2ccccc2)cc1OC (stereo not given)	23	-22%	-13%	/	/	/
COc1ccc(CCNC(=O)Cn2cc(S(=O)(=O)Cc3ccc(F)cc3)c3ccccc32)cc1OC	/	21µM*	?	/	/	/
COC(=O)C/C=C\[C@@H](C)[C@@H](/C=N\O[C@@H](C)c1cn([C@H]2COC[C@H]2O)nn1)OC	/	/	/	/	2%[10 µM]	-4%[10 µM]
COC(=O)C1CCN(C(=O)c2ccc(Cl)c(S(=O)(=O)NCc3cccnc3)c2)CC1	-6	-26%	-5%	-3%	6%	3%
O=C(c1ccco1)N1CCN(c2ncnc3c2[nH]c2ccccc23)CC1	/	/	/	?	?	-26%
Cc1cc(Nc2cccc(C(F)(F)F)c2)ncn1	/	?	-24%	/	/	/

Bioassay records from PubChem.
